FadD28 FP inh: inhibitors of Mycobacterium tuberculosis FadD28 bisubstrate binding. FadD28 bisubstrate probe binding, fluorescence polarization. 0.22% of 360,000 active. inhibition, % at 12.5 µM. AID 588549; in the data active means inhibition above about 8.5%, passing the limit was not always enough; inconclusive means no clear call, values can overlap the other calls
TcdB inh: TcdB glycohydrolase inhibition | P18177 | TcdB glycohydrolase enzymatic assay, plate reader | inhibition, % at 9.99 µM | AID 652162 | 0.24% of 350,000 active; in the data active means inhibition above about 10%
Target sequence (P18177 whole entry, looked up): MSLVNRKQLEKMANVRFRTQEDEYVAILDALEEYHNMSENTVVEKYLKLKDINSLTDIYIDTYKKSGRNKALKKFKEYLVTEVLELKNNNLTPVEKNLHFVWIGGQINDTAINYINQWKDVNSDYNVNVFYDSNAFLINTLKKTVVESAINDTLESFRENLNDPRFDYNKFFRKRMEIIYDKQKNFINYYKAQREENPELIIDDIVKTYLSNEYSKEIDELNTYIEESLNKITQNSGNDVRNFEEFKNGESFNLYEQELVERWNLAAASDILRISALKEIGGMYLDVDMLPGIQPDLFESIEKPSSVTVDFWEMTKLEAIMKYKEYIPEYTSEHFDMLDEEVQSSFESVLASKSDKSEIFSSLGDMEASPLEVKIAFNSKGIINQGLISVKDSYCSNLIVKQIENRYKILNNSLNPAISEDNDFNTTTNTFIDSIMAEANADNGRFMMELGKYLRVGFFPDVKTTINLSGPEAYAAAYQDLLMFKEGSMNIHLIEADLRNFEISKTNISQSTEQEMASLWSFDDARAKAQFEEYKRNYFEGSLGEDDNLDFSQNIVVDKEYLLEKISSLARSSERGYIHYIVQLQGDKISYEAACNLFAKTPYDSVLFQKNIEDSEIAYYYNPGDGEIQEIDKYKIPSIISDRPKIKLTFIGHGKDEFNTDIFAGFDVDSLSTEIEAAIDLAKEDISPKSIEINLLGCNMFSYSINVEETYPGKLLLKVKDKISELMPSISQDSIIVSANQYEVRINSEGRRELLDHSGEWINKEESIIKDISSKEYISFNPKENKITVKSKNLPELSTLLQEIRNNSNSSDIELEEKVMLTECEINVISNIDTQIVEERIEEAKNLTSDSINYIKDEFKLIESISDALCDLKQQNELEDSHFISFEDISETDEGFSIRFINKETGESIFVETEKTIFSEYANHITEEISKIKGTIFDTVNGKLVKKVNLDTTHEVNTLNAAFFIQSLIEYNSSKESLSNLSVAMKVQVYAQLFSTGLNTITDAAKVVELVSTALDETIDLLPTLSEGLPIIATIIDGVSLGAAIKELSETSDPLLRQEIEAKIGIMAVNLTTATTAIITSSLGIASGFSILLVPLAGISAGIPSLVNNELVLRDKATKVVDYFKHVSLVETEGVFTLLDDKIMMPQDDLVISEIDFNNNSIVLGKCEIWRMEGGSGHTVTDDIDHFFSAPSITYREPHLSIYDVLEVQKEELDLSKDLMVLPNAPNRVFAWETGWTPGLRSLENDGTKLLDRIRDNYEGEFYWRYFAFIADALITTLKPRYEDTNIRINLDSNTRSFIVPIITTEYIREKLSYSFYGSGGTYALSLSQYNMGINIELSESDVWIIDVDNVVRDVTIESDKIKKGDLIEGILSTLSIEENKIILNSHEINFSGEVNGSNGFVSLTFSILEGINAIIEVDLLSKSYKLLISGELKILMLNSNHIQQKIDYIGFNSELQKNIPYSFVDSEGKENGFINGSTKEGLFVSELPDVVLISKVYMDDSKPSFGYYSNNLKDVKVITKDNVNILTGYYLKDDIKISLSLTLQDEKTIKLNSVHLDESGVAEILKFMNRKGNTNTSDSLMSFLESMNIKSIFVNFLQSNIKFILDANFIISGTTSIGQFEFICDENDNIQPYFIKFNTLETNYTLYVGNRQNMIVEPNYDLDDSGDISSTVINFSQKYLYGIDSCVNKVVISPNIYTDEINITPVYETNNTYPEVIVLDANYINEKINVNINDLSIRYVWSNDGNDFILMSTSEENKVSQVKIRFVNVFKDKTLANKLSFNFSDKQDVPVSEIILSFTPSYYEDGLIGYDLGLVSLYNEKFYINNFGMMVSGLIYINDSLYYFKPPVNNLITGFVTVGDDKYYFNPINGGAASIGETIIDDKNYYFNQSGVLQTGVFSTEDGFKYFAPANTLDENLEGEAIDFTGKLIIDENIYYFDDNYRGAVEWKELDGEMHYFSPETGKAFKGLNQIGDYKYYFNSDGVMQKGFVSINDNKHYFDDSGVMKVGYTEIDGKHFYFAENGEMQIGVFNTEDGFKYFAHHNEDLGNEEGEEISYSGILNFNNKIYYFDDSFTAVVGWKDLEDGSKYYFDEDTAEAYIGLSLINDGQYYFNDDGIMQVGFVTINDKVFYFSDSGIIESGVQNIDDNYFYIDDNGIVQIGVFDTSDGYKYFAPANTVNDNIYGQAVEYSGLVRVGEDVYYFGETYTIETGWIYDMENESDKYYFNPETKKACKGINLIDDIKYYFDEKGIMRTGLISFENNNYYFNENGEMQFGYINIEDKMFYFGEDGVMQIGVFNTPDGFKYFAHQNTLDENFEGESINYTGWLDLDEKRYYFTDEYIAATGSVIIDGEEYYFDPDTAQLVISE
Mtb BioA inh: inhibitors of Mycobacterium tuberculosis BioA enzyme; 0.096% of 360,000 active; inhibition, % at 9.99 µM; purified M. tuberculosis BioA enzyme, plate reader; in the data active means inhibition above about 40%; inconclusive means no clear call, values can overlap the other calls
BH1578 lux ind: induces V. cholerae light production without autoinducers | V. cholerae BH1578 lux reporter, luminescence, 6 h | activation, % at 18.7 µM | 0.16% of 350,000 active | AID 588436; in the data active means activation mostly above about 9.7%, no sharp cut-off; inconclusive means no clear call, values can overlap the other calls; inactive means mostly below about 3.7%
* marks the source's active call; other numbers are inactive results; i = inactive; ? = inconclusive; . = no result shown; + = active, no number; ! = a repeat was not active. Most compounds without a hit are left out; they make up all but 0.54% or so of the library.

SMILES	FadD28 FP inh	TcdB inh	Mtb BioA inh	BH1578 lux ind
Cn1cccc1/C=N/n1c(-c2ccco2)n[nH]c1=S	-4	.	.	-2
CN(C)C/C=C/C(=O)Nc1cccc(-c2c[nH]c3ncnc(Oc4ccc(NC(=O)CC(=O)Nc5ccc(F)cc5)cc4F)c23)c1	19*	.	-2	i
CCCn1nc(NS(=O)(=O)c2cccc3nonc23)c2cc3cc(C)ccc3nc21	-3	0	-3	0
C[C@@H]1CN([C@H](C)CO)C(=O)c2cc(NC(=O)Nc3ccc(C(F)(F)F)cc3)ccc2O[C@H]1CN(C)S(=O)(=O)c1cccs1	21*	0	0	-9
Nc1ccc(-c2nc3c(Cl)c(N)ccc3[nH]2)cc1	11*	.	-7	-5
C[C@H]1CN([C@@H](C)CO)C(=O)Cc2cc(N(C)C)ccc2O[C@@H]1CN(C)Cc1ccncc1	.	-8	-1	.
Cc1ccc(C)n1-c1sc2c(c1C(=O)O)CCCC2	4	-1	.	i
CCCNC(=O)Nc1ccc2c(c1)OC[C@@H](C)N(C(=O)C1CCCCC1)C[C@@H](C)[C@@H](OC)CN(C)C2=O	.	1	0	.
N[C@H]1CC[C@@H](CCn2cc(-c3ccccn3)nn2)O[C@H]1CO	.	0	0	.
O=C(O)C1Nc2c(O)cc(Cl)c([N+](=O)[O-])c2C2C=CCC12 (configuration not stated)	59*	-1	.	i
C[C@@H]1CCCCO[C@@H](CN(C)C)[C@H](C)CN([C@H](C)CO)C(=O)c2cc(NC(=O)Nc3ccc(F)cc3)ccc2O1	.	1	0	.
Cn1c(=O)c(=O)n(C)c2cc(S(=O)(=O)N3CCN(c4ccc(F)cc4)CC3)ccc21	-3	.	-1	0
COc1cc(/C=N/NC(=O)CSc2ccccn2)ccc1O	0	11*	.	i
O=C1C=CCCN1C(=O)/C=C/c1ccccc1	.	0	.	.
C#CCOCCOCCOCCNc1nc(N2CCN(C(=O)CCCCCCCCCCNC(=O)[C@@H](CCSC)n3cc(CCO)nn3)CC2)nc(N2CCN(C(=O)CCCCCCCCCCNC(=O)[C@H]([C@@H](C)CC)n3cc(CCCCN=C(N)N)nn3)CC2)n1	11*	.	1	-2
COc1ccc(CNC(=O)C[C@@H]2CC[C@H](NC(=O)Nc3ccc4c(c3)OCO4)[C@@H](CO)O2)cc1	.	-4	-4	.
CCCCc1nnc(NC(=O)Cc2ccc(OC)c(S(=O)(=O)N3CCOCC3)c2)s1	-1	1	.	1
COc1ccccc1C(=O)Nc1ccc2c(c1)C(=O)N(C)C[C@H](OC)[C@@H](C)CN(C)[C@@H](C)CO2	.	0	-2	.
COc1ccc(N2CCN(C(CNC(=O)c3ccc4c(c3)OCO4)c3cccnc3)CC2)cc1 (configuration not stated)	1	.	0	+
CO[C@@H]1CN(C)C(=O)c2ccc(NC(=O)Nc3ccc4c(c3)OCO4)cc2OC[C@H](C)NC[C@H]1C	.	-1	1	.
CCCNC(=O)C[C@@H]1C[C@@H]2c3cc(NC(=O)NC4CCCCC4)ccc3O[C@@H]2[C@@H](CO)O1	.	0	1	.
O=C(N1CCN(c2ccccc2F)CC1)C12CC3CC(CC(C3)C1)C2	-1	.	0	1
CCOc1ccc(/C=N/NC(=O)C2(O)c3ccccc3-c3ccccc32)cc1	-3	-10	-4	i
Cc1cccc(OCCC(=O)NCC(=O)Nc2cccc(C)c2C)c1	-3	19*	-2	i
CO[C@@H]1CN(C)C(=O)c2cc(NC(=O)NC(C)C)ccc2OC[C@@H](C)NC[C@@H]1C	.	.	-1	.
SMILES	FadD28 FP inh	TcdB inh	Mtb BioA inh	BH1578 lux ind
CCNC(=O)C[C@@H]1CC[C@H]2[C@H](COc3ccc(NC(C)=O)cc3C(=O)N2C)O1	.	10*	-1	.
C=CCn1c(O)c(CN2CCN(Cc3ccccc3)CC2)c(C)c(C#N)c1=O	2	.	-1	17*
CC(C)(C)OCC(O)CN1CCN(C(=O)c2ccccc2)CC1 (configuration not stated)	-1	12*	-2	0
CCn1c(SCC(=O)OC)nnc1-c1ccccc1	-2	20*	0	0
COc1cccc(CC(=O)OCC(=O)Nc2c(C)nn(-c3ccccc3)c2C)c1	-1	11*	0	-1
O=C(NCc1ccncc1)c1ccc(Cl)c(S(=O)(=O)N2CCCCC2)c1	0	1	.	i
S=c1[nH]nc(NC2CCCCC2)s1	-3	18*	0	i
CCCNC(=O)N1CC2(C1)[C@H](c1ccccc1)[C@H](CO)N2Cc1cccc(Cl)c1	.	-1	.	.
C[C@@H]1CCCCO[C@@H](CN(C)C(=O)Nc2ccccc2)[C@H](C)CN([C@H](C)CO)C(=O)c2cc(NC(=O)CCC(F)(F)F)ccc2O1	.	1	4	.
C[C@@H]1CN([C@H](C)CO)C(=O)c2cccc(NC(=O)C3CC3)c2O[C@H]1CN(C)Cc1ccc(C(=O)Nc2ccccc2N)cc1	.	0	0	.
COc1cccc(-c2ccc3c(c2)O[C@H](CN(C)C)[C@@H](C)CN([C@H](C)CO)S3(=O)=O)c1	.	0	2	.
CCOC(=O)c1ccc(NC(=S)N(CCN(C)C)Cc2cccs2)cc1	10*	-1	.	-1

Compound activity from PubChem BioAssay.
